PubChem BioAssay AID434973 (Sanford-Burnham Center for Chemical Genomics, 2010)
Out of some 330,000 compounds screened, about 4,900 (1.5%) were called active.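 How the source made its calls: active means inhibition above about 50% at the single test dose (limit read from the data); inactive means the rest.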 The full list was thinned out, with actives kept by preference.

target: Sentrin-specific protease 7 (Homo sapiens) (UniProt Q9BQF6); test: blockers of human SENP7 peptidase activity – biochemical, luminescence, uHTS, primary screen (AID 434973); conditions: recombinant SENP7, Z-RLRGG-aminoluciferin luminescence, 40 min; at 5 µM; hits give high values;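 further: plate controls were DMSO with enzyme for no effect and no enzyme buffer wells for full effect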

inhibition, active:
COc1cccc(C(=O)Nc2ccc(N3CCCC3)cc2)c1 99.4%
O=c1c2cc(-c3ccccc3)sc2nc2n1N=C(c1cccs1)CS2 74.3%
Cc1ccc2nc(-c3ccc(Br)cc3)cn2c1 89.3%
Cc1ccc(C(=O)O/N=C(\N)c2ccccn2)cc1Cl 95.8%
CC(C)n1cnc2c(NCc3ccccc3)cc(OCC3CCN(C)CC3)cc21 52.7%
Cc1cc(N=Nc2ccc3ccccc3c2)ccc1O 97.5%
CCOc1ccc2nc(C(=O)N3CCCC(C)C3)sc2c1 (stereo not given) 67.4%
CCC(=O)Nc1ccc2nn(-c3ccc(F)cc3)nc2c1 81.9%
O=C(CSC(=S)N1CCOCC1)c1ccccc1 62.7%

inhibition, inactive:
Cc1cccc(C(=O)N[C@H](C(=O)NCc2cccs2)C(C)C)c1 2.96%
CO[C@@H]1[C@@H](OC(N)=O)[C@@H](O)C(Oc2ccc3c(O)c(NC(=O)c4ccc(O)c(CC=C(C)C)c4)c(=O)oc3c2C)OC1(C)C (stereo not given in full) -1.54%
CC(OC(=O)CN1C(=O)c2ccccc2C1=O)C(=O)c1ccccc1 (stereo not given) 5.15%
CC(C)n1c(COc2ccccc2)nc2ccccc21 15%
CC(=O)N1CCN(S(=O)(=O)c2c(F)cc(F)c(Cl)c2F)CC1 2.44%
Cn1c(=O)c2c(ncn2CC(=O)N/N=C/c2cn[nH]c2-c2ccc(F)cc2)n(C)c1=O 1.2%
CC(C)c1ccc(S(=O)(=O)N2CCC3(CC2)OCCO3)cc1 3.85%
Cn1c(N)c(C(=O)COC(=O)C23CC4CC(CC(C4)C2)C3)c(=O)n(C)c1=O -1.02%
Cc1ccccc1CSc1nnc(CCCCCNC(=O)OC(C)(C)C)o1 8.18%
O=C(CN1C(=O)c2ccc([N+](=O)[O-])cc2C1=O)Nc1nnc(C2CC2)s1 -1.7%
CCCCN(C(=O)C1CCC1)c1c(N)n(Cc2ccccc2)c(=O)[nH]c1=O 5.98%
CN(C)c1cc(-c2ccc(F)cc2)oc(=O)c1Cl 5.73%
O=C(COC(=O)C12CC3CC(CC(O)(C3)C1)C2)NC12CC3CC(CC(C3)C1)C2 -5.6%
CC(=O)OCc1cc(=O)n(C)c(=O)n1C 6.2%
CN(C)NC(=O)C(NC(=O)c1ccc(N)cc1)C12CC3CC(CC(C3)C1)C2 (stereo not given) -0.0401%
CCCn1c(N)c(C(=O)CSc2nnc(-c3cccnc3)n2-c2ccc(C)cc2C)c(=O)[nH]c1=O 2.06%
Cc1cc(N2CCOCC2)nc(-c2ccc(Br)cc2)n1 -7.07%
CCC1(CC)NC(=O)N(Cc2nc3ccccc3s2)C1=O -4.41%
CCOC(=O)c1cc2cc3ccccc3cc2oc1=O 7.03%
CCN1CCN(C(C(=O)NC2CCCC2)c2cc3c(cc2[N+](=O)[O-])OCO3)CC1 (stereo not given) -3.92%
O=C(c1cccc([N+](=O)[O-])c1)N1CCN(C(=O)c2ccco2)CC1 3.1%
Cc1ccc(/C=N/NC(=O)C(NC(=O)c2ccccc2)c2n[nH]c(=O)c3ccccc23)cc1 (stereo not given) 0.556%
CC(C)(C)C1CCC(OC(=O)CCC(=O)Nc2ccccc2)CC1 (stereo not given) 3.21%
COc1ccc(N(C(=O)c2snc(C(N)=O)c2N)C(C(=O)NC2CCCC2)c2ccco2)cc1OC (stereo not given) -9.37%
COc1ccc(/C(C)=N\NC(=O)c2ccc(-c3ccccc3)cc2)c(F)c1 3.63%
COc1ccc(CNC(=O)C2CCC(CNc3c(N4CCOCC4)c(=O)c3=O)CC2)cc1 (stereo not given) -10.4%
COC(=O)c1ccc([C@@H](O)[C@H](C)C(=O)CC(=O)OC(C)(C)C)cc1 6.36%
COc1cccc(C(=O)Nc2nnc(S(=O)(=O)N3CCCCC3)s2)c1 11.4%
O=C(c1ccco1)N1CCN(C(=O)c2cc(-c3ccccc3F)no2)CC1 4.1%
CC1C(=O)N(Cc2ccccc2)c2ccccc2N1C(=O)c1ccccc1 (stereo not given) -2.81%
O=c1[nH]c(/C=C\c2cccc(C(F)(F)F)c2)nc(O)c1[N+](=O)[O-] 11.2%
Cc1ccc(CCCOC(=O)C[N+]2(C)CCCC2)cc1 8.46%
Cc1cc(C)c(OCC(=O)N(Cc2cccs2)C2CCS(=O)(=O)C2)c(C)c1 (stereo not given) 0.829%
Cc1c(Cl)cccc1NC(=O)NCCCN1CCCC1=O -2.59%
O=C(Nc1ccc2c(c1)OCCO2)c1ccoc1 -0.659%
CCOC(=O)CSc1nnc(NC(=O)C2CC(=O)N(c3ccc(F)cc3)C2)s1 (stereo not given) -6.57%
COC(=O)c1ccc(COc2ccc(C#N)cc2)o1 0.574%
N/C(=N\OC(=O)CC1CCCCC1)c1ccccc1 21.8%
CC(=O)N1CCN(S(=O)(=O)c2ccc(C)c([N+](=O)[O-])c2)C1C(C)C (stereo not given) 2.77%
Cc1cccc(N(CC(=O)N=Nc2c(O)[nH]c3ccccc23)S(C)(=O)=O)c1C 5.39%
O=C(NCCC1=CCCCC1)c1ccc(-n2cncn2)cc1 -9.22%
